# Measurements published in the supplement of paper PMC8007513.
# Structures can show the parent of a compound that is named as a salt. ± gives the standard error. In all, about 1,300 compounds went through this assay and about 130 (10%) showed an effect of 50% or more. The entries come from a sample that favours strong results as a whole.
# Tested on: Trichoderma virens ATCC 9645
# Test: growth yield (OD600) with compound + IPBC relative to untreated control; higher = less growth inhibition
# Conditions: compound concentration: 100 uM, IPBC concentration: 200 ng/ml
# In short: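 Plates were read for OD600 at 40 h and 72 h after Trichoderma virens ATCC 9645 spores (15,000 spores ml^−1 in potato dextrose broth) were grown at 30 °C with library compounds at 100 μM final, with or without a biocide at 200 ng ml^−1. Growth is stated relative to the control with neither agent, as the mean of duplicate screens.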
SMILES,growth yield (40 h),growth yield (72 h)
CC(C)(C)NC(=O)[C@@H]1CN(Cc2cccnc2)CCN1C[C@@H](O)C[C@@H](Cc1ccccc1)C(=O)N[C@H]1c2ccccc2C[C@H]1O [Indinavir sulfate] + CCCCNC(=O)OCC#CI [3-iodo-2-propynyl butylcarbamate (IPBC)],88.5 ± 3.3%,89.78 ± 0.84%
Clc1ccc(C(Cn2ccnc2)OCc2c(Cl)cccc2Cl)c(Cl)c1 (stereo not given) [Isoconazole] + CCCCNC(=O)OCC#CI [3-iodo-2-propynyl butylcarbamate (IPBC)],4.13 ± 0.64%,2.83 ± 0.32%
COc1cccc(N(C)C(=S)Oc2ccc3c(c2)CCCC3)n1 [Liranaftate] + CCCCNC(=O)OCC#CI [3-iodo-2-propynyl butylcarbamate (IPBC)],0%,0%
Clc1ccc(CCC(Cn2ccnc2)Sc2c(Cl)cccc2Cl)cc1 (stereo not given) [Butoconazole nitrate] + CCCCNC(=O)OCC#CI [3-iodo-2-propynyl butylcarbamate (IPBC)],3.18%,2.62 ± 0.1%
C[N+]1(C)CCCC(OC(=O)C(O)(c2ccccc2)c2ccccc2)C1 (stereo not given) [Mepenzolate bromide] + CCCCNC(=O)OCC#CI [3-iodo-2-propynyl butylcarbamate (IPBC)],83.2%,85.7 ± 0.94%
CCCCC(=O)O[C@H]1CC[C@H]2[C@@H]3CCc4cc(O)ccc4[C@H]3CC[C@]12C [Estradiol Valerate] + CCCCNC(=O)OCC#CI [3-iodo-2-propynyl butylcarbamate (IPBC)],92.29 ± 0.48%,92.2 ± 2.4%
Cc1cc(/C=C/c2ccc3cc(N(C)C)ccc3[n+]2C)c(C)n1-c1ccccc1 [Pyrvinium pamoate] + CCCCNC(=O)OCC#CI [3-iodo-2-propynyl butylcarbamate (IPBC)],111 ± 4.5%,111 ± 3.1%
C=CCSCC1Nc2cc(Cl)c(S(N)(=O)=O)cc2S(=O)(=O)N1 (stereo not given) [Althiazide] + CCCCNC(=O)OCC#CI [3-iodo-2-propynyl butylcarbamate (IPBC)],98.16 ± 0.32%,96.7 ± 0.21%
Clc1ccc(C(Cn2ccnc2)OCc2csc3c(Cl)cccc23)c(Cl)c1 (stereo not given) [Sertaconazole nitrate] + CCCCNC(=O)OCC#CI [3-iodo-2-propynyl butylcarbamate (IPBC)],3.97 ± 0.16%,3.57 ± 0.42%
CN[C@@H]1[C@@H](O)[C@@H](O[C@@H]2[C@@H](O)[C@H](O[C@H]3OC(CN)=CC[C@H]3N)[C@@H](N)C[C@H]2N)OC[C@]1(C)O [Sisomicin sulfate] + CCCCNC(=O)OCC#CI [3-iodo-2-propynyl butylcarbamate (IPBC)],85.6 ± 3.6%,91.9 ± 3.6%
CC=CC(=O)N(CC)c1ccccc1C [Crotamiton] + CCCCNC(=O)OCC#CI [3-iodo-2-propynyl butylcarbamate (IPBC)],98.8 ± 5.1%,102 ± 2.2%
CC[C@@H](CO)NC(=O)[C@@H]1C=C2c3cccc4[nH]cc(c34)C[C@H]2N(C)C1 [Methylergometrine maleate] + CCCCNC(=O)OCC#CI [3-iodo-2-propynyl butylcarbamate (IPBC)],79.7 ± 4.8%,88 ± 2%
Nc1ncnc2c1ncn2C1OC(COP(=O)(O)O)C(O)C1O (stereo not given) [Adenosine 5'-monophosphate monohydrate] + CCCCNC(=O)OCC#CI [3-iodo-2-propynyl butylcarbamate (IPBC)],79.4 ± 1.3%,91.2 ± 1.1%
C/C=C(/C(=C/C)c1ccc(O)cc1)c1ccc(O)cc1 [Dienestrol] + CCCCNC(=O)OCC#CI [3-iodo-2-propynyl butylcarbamate (IPBC)],94.8 ± 3.3%,93.8 ± 2.3%
Cc1nnc(NS(=O)(=O)c2ccc(N)cc2)s1 [Sulfamethizole] + CCCCNC(=O)OCC#CI [3-iodo-2-propynyl butylcarbamate (IPBC)],93.7 ± 8.9%,97.3 ± 7.1%
NCc1ccccc1CC(=O)N[C@@H]1C(=O)N2C(C(=O)O)=C(CSc3nnnn3CC(=O)O)CS[C@H]12 [Ceforanide] + CCCCNC(=O)OCC#CI [3-iodo-2-propynyl butylcarbamate (IPBC)],92.3 ± 5.6%,97.1 ± 2.1%
CCC(C)(CN(C)C)OC(=O)c1ccccc1 (stereo not given) [Amyleine hydrochloride] + CCCCNC(=O)OCC#CI [3-iodo-2-propynyl butylcarbamate (IPBC)],88 ± 1.3%,92 ± 2%
"CNCC(O)c1ccc(O)cc1 (racemic) [(+,-)-Synephrine] + CCCCNC(=O)OCC#CI [3-iodo-2-propynyl butylcarbamate (IPBC)]",81.3 ± 3.8%,93.8 ± 6.3%
C[C@]12C=CC(=O)C=C1CC[C@@H]1[C@@H]2C(=O)C[C@@]2(C)[C@H]1CC[C@]2(O)C(=O)CO [Prednisone] + CCCCNC(=O)OCC#CI [3-iodo-2-propynyl butylcarbamate (IPBC)],90.9 ± 1.9%,91.5 ± 1.3%
O=C(O)/C=C/c1ccc(Cn2ccnc2)cc1 [Ozagrel hydrochloride] + CCCCNC(=O)OCC#CI [3-iodo-2-propynyl butylcarbamate (IPBC)],105 ± 12%,103 ± 8.7%

SMILES,growth yield (40 h),growth yield (72 h)
CCN1CCC[C@H]1CNC(=O)c1c(OC)ccc(Br)c1OC [Remoxipride Hydrochloride] + CCCCNC(=O)OCC#CI [3-iodo-2-propynyl butylcarbamate (IPBC)],101 ± 3.5%,99 ± 1.5%
Clc1ccc(C(Cn2ccnc2)OCc2ccsc2Cl)c(Cl)c1 (stereo not given) [Tioconazole] + CCCCNC(=O)OCC#CI [3-iodo-2-propynyl butylcarbamate (IPBC)],3.65 ± 0.16%,2.52%
O=C1O[C@H]([C@@H](O)CO)C(O)=C1O [Ascorbic acid] + CCCCNC(=O)OCC#CI [3-iodo-2-propynyl butylcarbamate (IPBC)],92.1 ± 0.95%,96.28 ± 0.63%
NC(=O)C[S+]([O-])C(c1ccccc1)c1ccccc1 (stereo not given) [Modafinil] + CCCCNC(=O)OCC#CI [3-iodo-2-propynyl butylcarbamate (IPBC)],82 ± 3.5%,93.5 ± 2.9%
C=CCOC(Cn1ccnc1)c1ccc(Cl)cc1Cl (stereo not given) [Enilconazole] + CCCCNC(=O)OCC#CI [3-iodo-2-propynyl butylcarbamate (IPBC)],3.34 ± 0.16%,2.94 ± 0.21%
NCCCCCC(=O)O [Aminocaproic acid] + CCCCNC(=O)OCC#CI [3-iodo-2-propynyl butylcarbamate (IPBC)],103 ± 13%,98.9 ± 6.8%
CCCC(C)C1(CC)C(=O)NC(=O)NC1=O (stereo not given) [Pentobarbital] + CCCCNC(=O)OCC#CI [3-iodo-2-propynyl butylcarbamate (IPBC)],87.4 ± 2.9%,94.2 ± 2.7%
"CCC1(c2ccc(N)cc2)CCC(=O)NC1=O (stereo not given) [Glutethimide, para-amino] + CCCCNC(=O)OCC#CI [3-iodo-2-propynyl butylcarbamate (IPBC)]",111 ± 4.1%,112 ± 4.5%
Cc1ccccc1OCC(O)CO (stereo not given) [Mephenesin] + CCCCNC(=O)OCC#CI [3-iodo-2-propynyl butylcarbamate (IPBC)],93.7 ± 2.9%,99 ± 0.63%
NS(=O)(=O)c1cc2c(cc1Cl)NC(CC1CCCC1)NS2(=O)=O (stereo not given) [Cyclopenthiazide] + CCCCNC(=O)OCC#CI [3-iodo-2-propynyl butylcarbamate (IPBC)],88.8 ± 1.4%,98.48 ± 0.32%
Clc1ccc(COC(Cn2ccnc2)c2ccc(Cl)cc2Cl)cc1 (stereo not given) [Econazole nitrate] + CCCCNC(=O)OCC#CI [3-iodo-2-propynyl butylcarbamate (IPBC)],3.18 ± 0.32%,2.73 ± 0.42%
CC(c1cc2ccccc2s1)N(O)C(N)=O (stereo not given) [Zileuton] + CCCCNC(=O)OCC#CI [3-iodo-2-propynyl butylcarbamate (IPBC)],89.1 ± 3.3%,90.8 ± 2.1%
"NCC(O)c1ccc(O)cc1 (racemic) [(+,-)-Octopamine hydrochloride] + CCCCNC(=O)OCC#CI [3-iodo-2-propynyl butylcarbamate (IPBC)]",97.4 ± 12%,95 ± 4.6%
Clc1ccc(CSC(Cn2ccnc2)c2ccc(Cl)cc2Cl)cc1 (stereo not given) [Sulconazole nitrate] + CCCCNC(=O)OCC#CI [3-iodo-2-propynyl butylcarbamate (IPBC)],3.02 ± 0.16%,2.41 ± 0.1%
CC(=O)NCCCS(=O)(=O)O [Acamprosate calcium] + CCCCNC(=O)OCC#CI [3-iodo-2-propynyl butylcarbamate (IPBC)],102.9 ± 0.32%,94.3 ± 2.4%
CC(NC(C)(C)C)C(=O)c1cccc(Cl)c1 (stereo not given) [Bupropion hydrochloride] + CCCCNC(=O)OCC#CI [3-iodo-2-propynyl butylcarbamate (IPBC)],92.1 ± 5.4%,98.5 ± 3%
COc1ccc(Cl)cc1C(=O)NCCc1ccc(S(=O)(=O)NC(=O)NC2CCCCC2)cc1 [Glibenclamide] + CCCCNC(=O)OCC#CI [3-iodo-2-propynyl butylcarbamate (IPBC)],101 ± 6.8%,108 ± 5.5%
Clc1ccc(COC(Cn2ccnc2)c2ccc(Cl)cc2Cl)c(Cl)c1 (stereo not given) [Miconazole] + CCCCNC(=O)OCC#CI [3-iodo-2-propynyl butylcarbamate (IPBC)],2.8591 ± 3.6e-15%,2.41 ± 0.1%
Clc1ccc(CO/N=C(\Cn2ccnc2)c2ccc(Cl)cc2Cl)c(Cl)c1 [Oxiconazole Nitrate] + CCCCNC(=O)OCC#CI [3-iodo-2-propynyl butylcarbamate (IPBC)],3.49 ± 0.32%,2.1 ± 0.21%
CC(=O)N(CC(O)CO)c1c(I)c(C(=O)NCC(O)CO)c(I)c(C(=O)NCC(O)CO)c1I (stereo not given) [Iohexol] + CCCCNC(=O)OCC#CI [3-iodo-2-propynyl butylcarbamate (IPBC)],91.2 ± 8.3%,93.7 ± 5.6%
